This passage reports Inhibition results from ChEMBL document CHEMBL1157539, “Thousands of chemical starting points for antimalarial lead identification” (Nature, 2010).

Holding throughout (type): functional
Experiment [1] relates to Plasmodium falciparum. Nature of the experiment: GSK_TCMDC: Inhibition of Plasmodium falciparum 3D7 in whole red blood cells, using parasite LDH activity as an index of growth. Test compounds present at 2uM.
In experiment [2] the test system is Plasmodium falciparum. Kind of experiment: GSK_TCMDC: Inhibition of Plasmodium falciparum Dd2 in whole red blood cells, using parasite LDH activity as an index of growth. Test compounds present at 2uM.
Another experiment deals with HepG2. Nature of the experiment: GSK_TCMDC: Percent inhibition of human HepG2 cell line. Test compounds present at 10uM.

Broadly, the Inhibition is the change of the read-out against control, counted positive when it falls. Turning to `CN(c1cc(NC(=O)c2cccs2)ccn1)C1CCN(Cc2cccc(F)c2)CC1.O=C(O)C(F)(F)F`, the Inhibition in the experiment on Plasmodium falciparum [1] was 94%; with Plasmodium falciparum [2], 95%; with HepG2, 0%.

As to `Cc1[nH]c2ccccc2c1C1=CCN(CCCCCC23CCCc4cccc(c42)NC3=O)CC1` (configuration not stated), the values for the Inhibition in the experiment on Plasmodium falciparum [1], in the experiment with Plasmodium falciparum [2] and in the experiment on HepG2 were 94%, 91% and 11%, respectively.

With `O=C(C=Cc1ccccc1O)N1CCC(CN2CCC(c3c[nH]c4ccccc34)CC2)CC1`, the Inhibition in the experiment with Plasmodium falciparum [1] turned out to be 98%; with Plasmodium falciparum [2], 43%; in the experiment with HepG2, 27%.

Consider `COC(=O)c1ccc(CC(C)NCC(O)c2ccc(Cl)c(Cl)c2)cc1` (configuration not stated), for which the Inhibition in the experiment on Plasmodium falciparum [1] was found to be 87%; in the experiment on Plasmodium falciparum [2], 33%; in the experiment with HepG2, 0%.
